Eight compounds from PubChem BioAssay (Tox21) can be followed below.

SMILES strings stand for the structures. A number with no mark means an inactive call. Inconclusive results are not listed. Active and inactive are the calls of the source. Unless noted, calls come from the whole dose curve; as a rule, active = well fitted curve in the direction sought with a large enough effect in the repeat runs; inconclusive = weak or mixed curves; inactive = no such curve, though single readings can be large; an effect the other way counts as inactive or inconclusive.

Assay [1] is described as follows: qHTS assay to identify small molecule antagonists of the estrogen receptor beta (ER-beta) signaling pathway - cell viability counter screen (AID 1259382).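 Note: HEK293T cells carrying ER-beta-UAS-bla reporter stimulated with estradiol; series mostly up to about 92 µM; nearly all actives have a fitted effect of over 55% in size.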 A digest of the protocol:
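HEK293T ER-beta-UAS-bla, 2% charcoal-stripped FBS; compounds + 1nM E2 16 hr 37C; CellTiter-Glo luminescence, 30 min RT.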
(In general: Quantitative high-throughput screening tests each substance at several concentrations.)

Assay [2] in a line: qHTS assay to identify small molecule agonists or antagonists of the thyroid stimulating hormone receptor (TSHR) signaling pathway - wild type cell line counter screen (AID 1259384; calls by dose curve). A digest of the protocol:
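Wild-type HEK293 cells were plated 18 h at 37 C/5% CO2, pin-dosed with compound plus Ro20-1724 medium, held 30 min at room temperature, then given cAMP-d2 and anti-cAMP-cryptate; fluorescence was read after 1 h. Fifteen concentrations, triplicate.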

Assay [3] concerns the target Thyrotropin receptor (Homo sapiens) (UniProt P16473). The experiment in a line: qHTS assay to identify small molecule antagonists of the thyroid stimulating hormone receptor (TSHR) signaling pathway (AID 1259385; calls by dose curve; note: nearly all actives have a fitted effect of over 20% in size). A digest of the protocol: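 TSHR-HEK293 cells were plated and held 18 h at 37C/5% CO2, then given compound plus Ro20-1724 and stimulated with TSH at 1.5 ng/mL final. After 30 min at room temperature, cAMP was detected with cAMP-d2/anti-cAMP-cryptate (1 h) by fluorescence.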

A short description of assay [4]: qHTS assay to identify small molecule agonists of the estrogen receptor alpha (ER-alpha) signaling pathway in the presence of an antagonist - cell viability counter screen (AID 1259386).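 Note: series mostly up to about 92 µM; cells exposed to compounds for 22 h at 37 °C before the viability read; nearly all actives have a fitted effect of over 30% in size.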 A digest of the protocol: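 Steps: 5-day stripped-FBS culture; seed and incubate 24hr; add ICI-182,780 (10.0nM final); pin 15-point compound titration; incubate 22hr at 37C; add CellTiter-Fluor at 21hr; read fluorescence.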

The target of assay [5] is Progesterone receptor (Homo sapiens) (UniProt P06401). The experiment in a line: qHTS assay to identify small molecule agonists of the progesterone receptor (PR) signaling pathway (AID 1346784; calls by dose curve; note: nearly all actives have a fitted effect of over 30% in size). A digest of the protocol: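 Compounds were tested for PR agonism in HEK 293T cells bearing a beta-lactamase gene under UAS control. Treatment lasted 16 hr at 37C; signal came from fluorescence of a FRET substrate.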

The target is the same in assay [6]. The experiment in a line: qHTS assay to identify small molecule antagonists of the progesterone receptor (PR) signaling pathway (AID 1346795; active = well fitted inhibition curve with a large enough effect in the signal ratio in the repeat runs, not every such curve was filed as active; the % refers to the signal ratio). A digest of the protocol: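 In HEK293T cells bearing the PR-UAS-bla reporter, compound effects on promegestone-driven (1 nM) beta-lactamase expression are assessed after 16 hr using a fluorescent FRET substrate incubated 2 hr at room temperature.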

Assay [7] in a line: qHTS assay to identify small molecule agonists of the progesterone receptor (PR) signaling pathway - cell viability counter screen (AID 1346799; calls by dose curve; note: nearly all actives have a fitted effect of over 45% in size). A digest of the protocol:
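Here, 3,000 PR-UAS-bla HEK293T cells per well were treated with compounds for 16 hr after a 6 hr preincubation at 37C and 5% CO2; cell viability is the CellTiter-Glo luminescence signal.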

The nature of assay [8]: qHTS assay to identify small molecule antagonists of the TGF-beta/Smad signaling pathway - cell viability counter screen (AID 1346824). Note: nearly all actives have a fitted effect of over 50% in size. A digest of the protocol:
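SBE-bla HEK 293T cells were plated overnight at 37 C, then given compounds in DMSO plus TGF-beta1 (added as 0.25 ng/mL solution) for 5 hr. After the bla read, CellTiter-Glo was added to the same wells and luminescence read after 30 min at room temperature.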

Assay [9] in a line: qHTS assay to identify small molecule agonists of the TGF-beta/Smad signaling pathway - cell viability counter screen (AID 1346829). Note: top concentration of the series differs between compounds; nearly all actives have a fitted effect of over 45% in size. A digest of the protocol:
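Tox21 qHTS format: SBE-bla HEK 293T cells treated with DMSO-dissolved compounds for 5 hr; CellTiter-Glo luminescence after 30 min at room temperature.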

Assay [10] can be described thus: qHTS assay to identify small molecule agonists of the TGF-beta/Smad signaling pathway (AID 1346859; active = well fitted activation curve with a large enough effect in the signal ratio in the repeat runs, not every such curve was filed as active; the % refers to the signal ratio; note: series mostly up to about 77 µM). A digest of the protocol:
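Each well held 4,000 SBE-bla HEK 293T cells incubated overnight before compound addition; 5 hr later the cleavable FRET substrate went on for 2 hr at room temperature, and fluorescence was read at two emissions.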

Assay [11] is described as follows: Human pregnane X receptor (PXR) small molecule agonists, qHTS cell viability counter screen (AID 1346977). Note: nearly all actives have a fitted effect of over 50% in size. A digest of the protocol:
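Tox21 qHTS format; PXR-Luc HepG2, 2,000/well, charcoal-stripped FBS 5%. Cpd exposure 24hr. Read: CellTiter-Fluor fluorescence, multiplexed with luciferase.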

The nature of assay [12]: Caspase-3/7 induction in HepG2 cells by small molecules, qHTS assay (AID 1346978). Note: nearly all actives have a fitted effect of over 15% in size. A digest of the protocol: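 Wild-type HepG2 cells (2,000/well) were settled 5 h at 37 C, 5% CO2, then exposed to compounds in DMSO for 17 h. Caspase-3/7 activity was read by luminescence 30 min after adding Caspase-Glo 3/7 reagent at room temperature.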
Assay [13] in a line: Caspase-3/7 induction in CHO-K1 cells by small molecules, qHTS cell viability counter screen (AID 1346979). Note: nearly all actives have a fitted effect of over 35% in size. A digest of the protocol:
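CellTiter-Fluor viability check, qHTS format: wild-type CHO-K1, 16hr compound treatment, 1hr reagent incubation, fluorescence read.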

Assay [14] in a line: Caspase-3/7 induction in CHO-K1 cells by small molecules, qHTS assay (AID 1346980). Note: nearly all actives have a fitted effect of over 15% in size. A digest of the protocol: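 Wild-type cells were seeded at 1,500 per well and settled 5 hr at 37 C, 5% CO2, then exposed to DMSO-dissolved compounds for 17 hr. Caspase-Glo 3/7 reagent was added, and luminescence was read after 30min at room temperature.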
The nature of assay [15]: Caspase-3/7 induction in HepG2 cells by small molecules, qHTS cell viability counter screen (AID 1346981). Note: series mostly up to about 92 µM; nearly all actives have a fitted effect of over 30% in size. A digest of the protocol:
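The parent HepG2 line is plated at 2,000 cells per well and rested 5 hr before compound pinning from DMSO stocks. Following a 16-hr treatment at 37 C, a fluorogenic live-cell substrate (CellTiter-Fluor) reports viability after 1 hr.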

Assay [16] has as its target Nuclear receptor subfamily 1 group I member 2 (Homo sapiens) (UniProt O75469). As to the kind of experiment: Human pregnane X receptor (PXR) small molecule agonists, qHTS assay (AID 1346982). Note: nearly all actives have a fitted effect of over 35% in size. Note: potency is the fitted concentration of half-maximal effect. A digest of the protocol:
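After plating in 5% charcoal-stripped FBS and a 5 hr rest, PXR-Luc HepG2 cells received compounds in DMSO. Following 24 hr at 37 C, ONE-Glo was added and light output read.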

The nature of assay [17]: qHTS assay to identify small molecule antagonists of the progesterone receptor (PR) signaling pathway - cell viability counter screen (AID 1346798). Note: series mostly up to about 92 µM; nearly all actives have a fitted effect of over 50% in size. A digest of the protocol: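 Following a 4 hr attachment, PR-UAS-bla HEK293T cells in charcoal-stripped FBS medium were exposed to compounds with R5020 for 16 hr; CellTiter-Glo was added and luminescence read after 30 min at room temperature.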

Assay [18] concerns the target Thyrotropin-releasing hormone receptor (Homo sapiens) (UniProt P34981). The experiment in a line: qHTS assay to identify small molecule antagonists of the thyrotropin-releasing hormone receptor (TRHR) signaling pathway (AID 1346877; active = well fitted inhibition curve with a large enough effect in the repeat runs, not every such curve was filed as active; note: series mostly up to about 51 µM). A digest of the protocol: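 Human TRHR in HEK293 cells; inhibition of the intracellular calcium rise triggered by 1 nM TRH was followed by fluorescence over 3 min. Compounds were run at 15 concentrations, three replicates each.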

The target is the same in assay [19]. The experiment in a line: qHTS assay to identify small molecule agonists of the thyrotropin-releasing hormone receptor (TRHR) signaling pathway (AID 1346891; calls by dose curve; note: series mostly up to about 58 µM). A digest of the protocol: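 Screening of agonists relied on calcium signalling in HEK293 cells expressing human TRHR: dye loading 2 h at 37 °C preceded compound addition and a 3-min fluorescence time course.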

Sequence of Progesterone receptor (Homo sapiens) (P06401 whole entry, looked up): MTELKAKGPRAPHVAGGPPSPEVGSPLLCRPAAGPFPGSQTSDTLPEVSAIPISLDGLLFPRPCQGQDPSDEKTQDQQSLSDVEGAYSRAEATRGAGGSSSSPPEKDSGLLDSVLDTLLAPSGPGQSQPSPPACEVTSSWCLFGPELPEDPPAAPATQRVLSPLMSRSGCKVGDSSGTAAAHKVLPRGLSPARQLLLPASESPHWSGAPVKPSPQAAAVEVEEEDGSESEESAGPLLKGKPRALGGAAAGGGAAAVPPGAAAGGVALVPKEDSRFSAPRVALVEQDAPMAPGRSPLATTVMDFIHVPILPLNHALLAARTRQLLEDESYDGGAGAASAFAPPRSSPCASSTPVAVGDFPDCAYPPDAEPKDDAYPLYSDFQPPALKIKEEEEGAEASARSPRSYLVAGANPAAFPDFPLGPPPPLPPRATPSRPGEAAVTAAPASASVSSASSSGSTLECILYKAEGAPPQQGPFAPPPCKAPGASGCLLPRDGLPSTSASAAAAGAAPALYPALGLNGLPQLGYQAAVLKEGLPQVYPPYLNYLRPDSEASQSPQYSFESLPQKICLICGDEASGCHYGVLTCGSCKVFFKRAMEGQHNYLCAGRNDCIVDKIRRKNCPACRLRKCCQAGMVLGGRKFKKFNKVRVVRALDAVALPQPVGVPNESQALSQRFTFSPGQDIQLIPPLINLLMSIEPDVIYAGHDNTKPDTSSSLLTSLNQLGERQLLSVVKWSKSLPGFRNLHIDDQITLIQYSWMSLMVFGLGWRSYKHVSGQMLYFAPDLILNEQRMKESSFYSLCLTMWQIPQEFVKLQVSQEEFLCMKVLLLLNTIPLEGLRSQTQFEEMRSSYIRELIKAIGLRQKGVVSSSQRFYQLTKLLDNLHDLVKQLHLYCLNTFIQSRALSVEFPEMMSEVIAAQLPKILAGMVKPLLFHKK
Sequence of Nuclear receptor subfamily 1 group I member 2 (Homo sapiens) (O75469 whole entry, looked up): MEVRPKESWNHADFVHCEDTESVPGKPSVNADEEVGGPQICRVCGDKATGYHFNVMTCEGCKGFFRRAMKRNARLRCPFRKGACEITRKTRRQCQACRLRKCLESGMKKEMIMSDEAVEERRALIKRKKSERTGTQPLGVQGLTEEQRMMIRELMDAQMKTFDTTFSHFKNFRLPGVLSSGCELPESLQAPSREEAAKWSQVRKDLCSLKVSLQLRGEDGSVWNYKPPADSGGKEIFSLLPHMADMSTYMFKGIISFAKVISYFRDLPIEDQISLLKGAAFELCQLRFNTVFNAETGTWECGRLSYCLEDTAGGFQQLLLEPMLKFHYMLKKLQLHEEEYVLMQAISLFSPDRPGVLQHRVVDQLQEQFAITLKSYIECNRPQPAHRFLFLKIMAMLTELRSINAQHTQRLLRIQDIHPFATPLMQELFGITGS
Sequence of Thyrotropin receptor (Homo sapiens) (P16473 whole entry, looked up): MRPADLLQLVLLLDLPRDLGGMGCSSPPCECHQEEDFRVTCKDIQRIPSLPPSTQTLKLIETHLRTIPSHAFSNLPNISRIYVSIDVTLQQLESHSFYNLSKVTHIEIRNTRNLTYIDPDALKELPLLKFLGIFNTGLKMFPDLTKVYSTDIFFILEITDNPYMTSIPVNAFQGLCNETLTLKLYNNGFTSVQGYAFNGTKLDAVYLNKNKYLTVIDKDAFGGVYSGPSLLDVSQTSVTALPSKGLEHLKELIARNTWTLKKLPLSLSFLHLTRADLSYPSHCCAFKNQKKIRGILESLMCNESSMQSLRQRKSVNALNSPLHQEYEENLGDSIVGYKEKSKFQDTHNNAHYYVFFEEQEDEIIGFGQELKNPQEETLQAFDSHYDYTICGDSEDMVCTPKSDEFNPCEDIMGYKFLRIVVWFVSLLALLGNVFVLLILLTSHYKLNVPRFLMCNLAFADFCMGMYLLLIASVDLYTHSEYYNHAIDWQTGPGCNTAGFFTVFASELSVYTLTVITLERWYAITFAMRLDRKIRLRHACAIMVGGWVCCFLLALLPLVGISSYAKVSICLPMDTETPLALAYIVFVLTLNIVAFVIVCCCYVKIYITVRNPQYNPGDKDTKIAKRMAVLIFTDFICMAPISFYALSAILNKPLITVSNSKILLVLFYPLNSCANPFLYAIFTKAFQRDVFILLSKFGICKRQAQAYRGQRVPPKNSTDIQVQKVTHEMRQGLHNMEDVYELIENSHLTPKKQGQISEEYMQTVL
Sequence of Thyrotropin-releasing hormone receptor (Homo sapiens) (P34981 whole entry, looked up): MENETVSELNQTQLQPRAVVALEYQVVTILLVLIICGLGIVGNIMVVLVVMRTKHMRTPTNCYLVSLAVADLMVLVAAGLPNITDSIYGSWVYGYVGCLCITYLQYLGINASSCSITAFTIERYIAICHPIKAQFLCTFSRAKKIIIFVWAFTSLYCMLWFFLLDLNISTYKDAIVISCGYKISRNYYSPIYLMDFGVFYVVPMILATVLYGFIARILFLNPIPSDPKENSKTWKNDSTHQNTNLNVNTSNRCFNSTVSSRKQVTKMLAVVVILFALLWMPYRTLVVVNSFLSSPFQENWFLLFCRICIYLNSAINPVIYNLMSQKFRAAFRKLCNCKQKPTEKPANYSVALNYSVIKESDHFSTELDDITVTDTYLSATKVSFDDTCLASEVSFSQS

Take `CCOC(=O)CCc1ccccc1`: the call in [1], in assay [2], in assay [3], in [8], in assay [9] and in assay [10] was inactive. For the same compound, the compound was called inactive in assay [12] and in assay [14]. For the same compound, the Potency entry in assay [4], in assay [5], in assay [6], in assay [7], in [11] and in [13] was “inactive” throughout. Further, the Potency entry in [15] and in assay [16] was “inactive” throughout.
Regarding `CC(Cl)COP(=O)(OCC(C)Cl)OCC(C)Cl` (stereo not given), the call in assay [1], in assay [2], in assay [3], in assay [8], in [9] and in assay [10] was inactive. Besides, the compound was classed as inactive in [18], in [19], in [12] and in assay [14]. The Potency result in [4], in assay [5], in assay [17], in [7], in assay [11] and in assay [13] was “inactive” in each case. Also, the Potency entry in assay [15] was “inactive”. For the same compound, the Potency in assay [16] was 13.6 µM (active).
With `CN[C@@H]1[C@@H](O)[C@@H](O[C@@H]2[C@H](O)[C@H](O[C@H]3OC(CN)=CC[C@H]3N)[C@@H](N)C[C@H]2N)OCC1(C)O` (stereo not given in full), the compound was called inactive in assay [1], in [2], in [3], in [8], in assay [12] and in assay [14]. Moreover, the Potency entry in assay [4], in assay [5], in [6], in assay [17], in [7] and in assay [11] was “inactive” throughout. Moreover, the Potency entry in assay [13] and in assay [15] was “inactive” in each case.
Turning to `CCCCCCCCC(=O)OCC`, the call in [1], in assay [2], in assay [3], in [8], in assay [9] and in [10] was inactive. The compound was called inactive in assay [18], in assay [19], in assay [12] and in assay [14]. Moreover, the Potency result in [4], in [5], in [6], in assay [7], in assay [11] and in assay [13] was “inactive” each time. The Potency result in assay [16] is “inactive”.
`CCCCCC1CCCC(=O)O1` (stereo not given): the result in assay [1], in [2], in assay [3], in assay [8], in [9] and in [10] was inactive. Besides, the outcome in [18], in assay [19], in assay [12] and in assay [14] was inactive. The Potency entry in assay [4], in assay [5], in assay [17], in assay [13], in assay [15] and in assay [16] was “inactive” each time.
For `C=C(C)[C@@H]1CC[C@@H](C)C[C@@H]1O`, the compound was called inactive in [1], in assay [2], in assay [3], in assay [8], in assay [9] and in [10]. The result in [12] and in assay [14] was inactive. Further, the Potency result in assay [4], in assay [5], in assay [6], in [7], in assay [11] and in assay [13] was “inactive” each time. The Potency result in [15] is “inactive”.
Regarding `FC(F)(F)c1ccc(Cl)cc1Cl`, the result in assay [1], in assay [2], in [3], in [8], in [9] and in assay [10] was inactive. Besides, the result in assay [18], in [19] and in assay [14] was inactive. Further, the Potency result in assay [4], in assay [5], in assay [6], in [17], in assay [7] and in assay [11] was “inactive” throughout. Moreover, the Potency entry in [13], in [15] and in assay [16] was “inactive” each time.
For the compound `O=C(O)C(=O)Nc1cccc(-c2nn[nH]n2)c1`, the result in [1], in assay [2], in [3], in assay [8], in assay [9] and in assay [10] was inactive. Besides, the result in assay [12] and in assay [14] was inactive. Besides, the Potency entry in assay [4], in assay [5], in [17], in [7], in [11] and in assay [13] was “inactive” throughout. Also, the Potency result in assay [15] and in assay [16] was “inactive” throughout.
